# HCMV antiviral = qHTS Assay for inhibitors of the human cytomegalovirus (HCMV); HFF cells, HCMV-luciferase reporter, 72 h; hits give low values; activity change, negative = inhibition, % at 57.5 µM; 410,000 tested, 4.5% active; AID 1259415, 2018; in the data active = activity change below about -60%; inconclusive = no clear call, values can overlap the other calls; inactive = above about -39%; also: % is scaled to controls: 0 for no effect and ±100 for the full control effect
#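 After 16 h attachment at 37C, HFF cells received test compound and HCMV-luciferase (1 PFU/cell); reporter luminescence read 72 h later, data normalized against buffer-only and known inhibitor Salinomycin.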
# Pf growth 48h = Primary qHTS for delayed death inhibitors of the malarial parasite plastid, 48 hour incubation; 310,000 tested, 5.9% active; Potency, µM (highest dose often 28.7 µM), without a hit: top-dose activity change, negative = inhibition, usual class: inhibitors; P. falciparum luciferase growth in erythrocytes, 48 h; also: potency is read from the fitted curve at half-maximal effect; % is scaled to controls: 0 for no effect and ±100 for the full control effect
#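 Luminescence readout; reporter = integrated firefly luciferase in P. falciparum. RBC culture at 2% hematocrit, 0.1% parasitemia final, 37 C/5% CO2; decreased signal taken as growth inhibition.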
# CHX counter = Cycloheximide Counterscreen for Small Molecule Inhibitors of Shiga Toxin. cell reporter, cycloheximide protein synthesis inhibition counterscreen. max response, %. 300,000 tested, 12% active; in the data active = max response mostly above about 13%, no sharp cut-off; inactive = mostly below about 14%; also: read at 38.3 µM for the half of the compounds with a filed dose; 0% is about no effect
# Shiga inhibitor = A qHTS for Small Molecule Inhibitors of Shiga Toxin; AID 2315, 2010; 290,000 tested, 9.2% active; inhibition, % at 38.7 µM; Vero cells, Shiga toxin protein synthesis inhibition reporter; in the data active = inhibition mostly above about 28%, no sharp cut-off; inactive = mostly below about 43%; also: 0% is about no effect
# Pf growth 96h = Primary qHTS for delayed death inhibitors of the malarial parasite plastid, 96 hour incubation; P. falciparum luciferase reporter growth, 96 h; 320,000 tested, 6.9% active; Potency, µM (doses to about 28.7 µM), without a hit: at the highest dose activity change, negative = inhibition, usual class: inhibitors; also: potency is read from the fitted curve at half-maximal effect; % is scaled to controls: 0 for no effect and ±100 for the full control effect
#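 Infected RBCs, 2% Hct / 0.05% parasitemia final; luciferase-reporter P. falciparum; cpd 96 h, 37 C, 5% CO2; luciferase detection reagent; luminescence.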
# HCV inhibitor = qHTS Assay for Inhibitors of Hepatitis C Virus (HCV). Huh7.5.1 HCVcc-Cre infection, luciferase reporter, 44 h. Potency, µM (top dose mostly 41.8 µM), inactives show at the top dose activity change, negative = inhibition, hits mostly inhibitors. 340,000 tested, 3.4% active. AID 651820, 2012; also: potency is read from the fitted curve at half-maximal effect; % is scaled to controls: 0 for no effect and ±100 for the full control effect
#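 Infectious HCVcc-Cre (~0.5 moi) was added to cells just after compound, with cells seeded 4 h earlier at 1,000 per well. Luciferase activity after 44 h culture reported infection; substrate was incubated 15 min at room temperature before reading.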
# Numbers without * were called inactive; ? = inconclusive; · = not tested or not shown. Most compounds without a hit are left out; they make up all but 21% or so of the library. Unless noted, calls follow the shape of the dose curve; as a rule, active = well fitted inhibition curve with a large enough effect; inconclusive = small, poorly fitted or top-dose-only effect, or another doubt; inactive = no such curve, though single readings can be large or run the other way.
SMILES,HCMV antiviral,Pf growth 48h,CHX counter,Shiga inhibitor,Pf growth 96h,HCV inhibitor
COc1c(C)cccc1C(=O)Nc1ccc(Cl)c(-c2nc3cc(C)ccc3o2)c1,4,·,·,·,·,·
CCOC(=O)c1ccc(NC(=O)Nc2ccc(F)cc2)cc1,-13,·,21*,30,13µM*,?
Fc1ccc(NC(=S)N2CCc3ccccc3C2)c(F)c1,-19,34%,32*,67*,?,-12%
COc1ccc(NC(=O)c2cc(C3CC3)nc3c2c(C)nn3-c2ccc(C)cc2)cc1OC,14,·,·,·,·,·
CC(NC(=S)NCCc1ccccc1)C(c1cccs1)N1CCN(Cc2ccccc2)CC1 (centres undefined),-81*,?,3,6,?,7.9µM*
O=C(CSc1n[nH]c(-c2cccnc2)n1)Nc1ccccc1,20,-21%,-1,15,?,14%
CCc1ccc2[nH]c(=O)c(CN(CCN(CC)CC)C(=O)Nc3ccccc3OC)cc2c1,-31,15µM*,-3,-19,31%,0%
CCOC(=O)C1CCN(c2ncnc3c2c(-c2ccccc2)cn3-c2ccc(C)c(Cl)c2)CC1,-18,·,·,·,·,·
COc1cc([N+](=O)[O-])cc(/C=C2/SC(=S)N(Cc3ccccc3)C2=O)c1O,-88*,10µM*,0,-4,9%,-28%
CC(C)c1ccc2c(c1)C(c1ccc(N3CCOCC3)cc1)=NNC(c1cccs1)=N2,18,?,45*,54,?,?
O=C(N/C(=C\c1ccccc1)C(=O)N1CCOCC1)c1ccccc1Br,-33,13%,1,-2,2%,18%
O=C(O)CC(NC(=O)Cc1ccc(Cl)cc1)c1ccco1 (centres undefined),25,23%,6,26,2%,21%
COc1ccc(C(=O)c2ccc(N3CCOCC3)cc2)c(OC)c1,113,-4%,14*,14,44%,-21%
C=CCc1ccc(OC)cc1,2,17%,·,·,53%,-14%
Cc1ccc(S(=O)(=O)N2CCOCC2)cc1NC(=O)CN1CCN(C)CC1,0,-22%,·,·,-23%,35%
Cc1ccc(S(=O)(=O)N2CCOCC2)cc1NC(=O)CN1CCC(Cc2ccccc2)CC1,-33,13µM*,-3,-4,3.7µM*,?
CCOc1ccc(NC(=O)COc2nsnc2N2CCCCC2)cc1,5,-5%,-5,-19,12µM*,?
CC(=O)c1nc2ccccc2n1S(=O)(=O)c1ccc(Cl)cc1,16,6%,-2,-4,12µM*,7%
COc1ccc([C@H]2CC(=O)C=C(c3ccccc3-c3ccccc3)C2)cc1,16,?,·,·,13µM*,?
CC(=O)N1c2ccc(S(=O)(=O)N3CCC(C(=O)Nc4ccc(F)cc4)CC3)cc2CC1C (centres undefined),?,?,-4,-2,?,11µM*
COc1ccc2c3c(n(C)c2c1)[C@@H](CO)N(C(=O)c1ccncc1)CC31CCN(C(C)=O)CC1,9,·,·,·,·,·
COc1ccc2c(c1)C(n1ccc3ccccc31)C(=O)N2Cc1ccc(C(C)C)cc1 (centres undefined),18,·,·,·,·,·
O=C(O)c1ccccc1OC(=O)C12CC3CC(CC(C3)C1)C2,-19,-2%,-5,-6,175%,9%
COc1ccc(/C=C/C(=O)NC(=S)N2CCOCC2)cc1,13,52%,39*,73*,0%,9%
Cc1ccc2nc(/C(C#N)=C\c3ccc(Oc4ccc(C(F)(F)F)cc4[N+](=O)[O-])cc3)[nH]c2c1,?,-9%,31*,79*,-3%,5%
SMILES,HCMV antiviral,Pf growth 48h,CHX counter,Shiga inhibitor,Pf growth 96h,HCV inhibitor
Cc1nn(-c2ccccc2)c2nc(C3CC3)cc(C(=O)Nc3cccc(F)c3)c12,-67*,·,·,·,·,·
Cc1ccc(CC(=O)Nc2nc3ccccc3[nH]2)cc1C,44,?,28,41,?,14%
COc1ccc(N(CC(C)C)S(=O)(=O)c2nnc(NC(=O)CC(C)C)s2)cc1,6,-9%,-1,6,?,2%
Cc1ncc(CO)c2c1Oc1nc(-c3ccccc3)nc(SCC(=O)N(C)c3ccccc3)c1C2,-15,?,-7,5,13µM*,·
COC(=O)[C@@H]1CCCN1C(=O)[C@@H](NC(=O)OC(C)(C)C)C(C)C,-39,·,-2,10,·,7%
COc1ccc(CCNC(=O)c2c(C)nc3ccccn23)cc1,?,?,10,12,12µM*,21%
COc1cccc(C(=O)NN2c3ccccc3CCc3ccccc32)c1,?,9.3µM*,14,3,13µM*,-6%
Cc1ccc(CC(CC(=O)Nc2cccc(C(F)(F)F)c2)C(=O)O)cc1 (centres undefined),15,46%,-2,-12,15µM*,4%
COc1cccc(NC(=O)N[C@H]2CC[C@@]34CCCN3C(=O)CCC[C@H]4[C@H]2C)c1,45,·,·,·,·,·
COC(=O)c1cc2oc(C)cc2n1CC(=O)Nc1ccc(C)c(C)c1,20,0%,-2,23,1.7µM*,4µM*
O=C(Nc1cccc2ccccc12)NC1CCCCC1,0,45%,1,-5,0.83µM*,?
C=CCOc1cccc(C2c3c(oc4ccc(F)cc4c3=O)C(=O)N2CCCN2CCOCC2)c1 (centres undefined),-4,12µM*,-2,1,6%,4%
COc1ccc(OC)c2sc(NC(=O)c3ccc(S(=O)(=O)N4CCCC4)cc3)nc12,-20,·,·,·,·,·
CC(=O)c1ccc(NC(=O)COC(=O)c2ccc(F)cc2F)cc1,?,20%,13*,32,3%,12%
CCc1c(C)c(C#N)c2nc3ccccc3n2c1NC,-25,-12%,-3,-5,-17%,0%
CC(C)(C)OC(=O)N[C@@H](CCCCNC(=O)OCc1ccccc1)c1nnc([C@H](CCCCNC(=O)OCc2ccccc2)NC(=O)OC(C)(C)C)o1,·,?,-2,-2,2.6µM*,-29%
CC1(C(=O)Nc2cccc(C(F)(F)F)c2)Cc2c(-c3cccc(C(N)=O)c3)ccnc2O1 (centres undefined),0,·,·,·,·,·
Cc1ccc(OCCNC(=O)c2cccc(Oc3ccc(C(F)(F)F)cc3[N+](=O)[O-])c2)cc1,-80*,5%,8,-8,?,?
O=C(Nc1ccn(Cc2ccccc2)n1)c1ccc(F)cc1,-27,90%,45*,85*,3%,-19%
Cc1ccc(-n2c(C)nnc2SCC(=O)NNC(=O)c2ccco2)cc1,-27,?,6,17,?,17%
COc1ccccc1-n1c(C)cc(SC)c(C(C)=O)c1=S,35,·,-3,-10,?,-6%
Cc1ccc(C(=O)OCC(=O)Nc2cc(C(C)(C)C)no2)c(C)c1,-38,-25%,·,·,?,-1%
CCc1ccc(CSc2nc(-c3ccccc3F)nc3c2Cc2c(CO)cnc(C)c2O3)cc1,22,·,·,·,·,·
O=C(CNC(=O)c1ccc(Br)o1)NC1CCCCC1,26,14%,1,-6,81%,2%
CCOC(=O)CNS(=O)(=O)c1ccc(F)cc1Br,·,·,-5,2,·,·
N/C(=N\OC(=O)c1cccc(Br)c1)c1ccccn1,19,-83%,66*,36*,-25%,14%
CCCCSc1nc(C)cc(C)c1S(=O)(=O)c1ccccc1C,-30,?,-2,-10,10µM*,-6%

# High-throughput results from PubChem.
